Many of the other results were omitted from the sample, so hits are more common in it than they were.
nsP2pro primary: Primary qHTS for inhibitors of NSP2Pro chikungunya virus (CHIKV); FRET peptide cleavage, nsP2pro, fluorescence 1 h; Potency, µM (series often up to 24.9 µM), hits mostly inhibitors; 1.1% of 31,000 active; AID 1964107, 2024; further: nearly all actives have a fitted effect of over 60% in size
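Enzyme 150 nM, substrate 2.5 uM (both final); Tris-HCl 10 mM pH 8.0 + 0.01% Tween 20; cpd up to 25 uM, 7 pts; 15 min preinc., 1 h RT; fluorescence ex 525/em 598.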
nsP2 cell sec: Secondary cell base assay for inhibitors of NSP2Pro Chikungunya virus (CHIKV) | AID 1964100, 2024 | shares compounds with nsP2pro primary | 10% of 450 active | cell-based CHIKV nsP2 protease reporter assay | Potency, µM (titrated, usually from 51.1 µM), hits mostly inhibitors; further: nearly all actives have a fitted effect of over 70% in size
CHIKV NSP2 FL: Selectivity profile for inhibitors of NSP2Pro chikungunya virus (CHIKV): Full length NSP2 enzyme counterscreen (CHIKV-NSP2) | shares compounds with nsP2pro primary | Full-length CHIKV NSP2 protease enzymatic counterscreen | Potency, µM (highest dose often 50.7 µM), actives largely listed as inhibitors | 39% of 410 active | AID 1964101, 2024; further: nearly all actives have a fitted effect of over 65% in size
Furin counter: Selectivity profile for inhibitors of NSP2Pro chikungunya virus (CHIKV): Human furin counterscreen; shares compounds with nsP2pro primary; Recombinant human furin enzymatic counterscreen, fluorogenic substrate; AID 1964102, 2024; Potency, µM (doses to about 50.6 µM), hits mostly inhibitors; 6% of 410 active
nsP2 NS23 pep: Selectivity profile for inhibitors of NSP2Pro chikungunya virus (CHIKV): Endogenous NS2/3 peptide Counterscreen; shares compounds with nsP2pro primary; Purified CHIKV nsP2 protease, endogenous NS2/3 peptide cleavage; Potency, µM (doses to about 51 µM), actives largely listed as inhibitors; 34% of 410 active; further: nearly all actives have a fitted effect of over 55% in size
Papain counter: Selectivity profile for inhibitors of NSP2Pro chikungunya virus (CHIKV): Papain Counterscreen. shares compounds with nsP2pro primary. purified papain protease activity, enzymatic inhibition. Potency, µM (highest dose often 51 µM), actives largely listed as inhibitors. 5% of 410 active. AID 1964104, 2024
nsP2pro conf qHTS: Confirmatory qHTS for inhibitors of NSP2Pro chikungunya virus (CHIKV); shares compounds with nsP2pro primary; CHIKV nsP2 protease enzymatic activity, qHTS; Potency, µM (top dose mostly 25.5 µM), usual class: inhibitors; 43% of 410 active; AID 1964105, 2024; further: nearly all actives have a fitted effect of over 75% in size
HCV NS3 4A cs: Selectivity profile for inhibitors of NSP2Pro chikungunya virus (CHIKV): NS34A-HCV Counterscreen | shares compounds with nsP2pro primary | Potency, µM (doses to about 50.9 µM), actives largely listed as inhibitors | 20% of 410 active | HCV NS3/4A protease biochemical counterscreen; further: nearly all actives have a fitted effect of over 55% in size
Large screens that a line does not name were inactive (follow-up assays come after a bar, where shown). The call rests on the fitted dose curve.

COC(=O)C1=C(C)NC(C)=C(C(=O)OCC(C)C)C1c1ccccc1[N+](=O)[O-] (stereo unspecified)	nsP2pro primary 9.88µM | nsP2 cell sec inconclusive | CHIKV NSP2 FL inconclusive | Furin counter inactive | nsP2 NS23 pep 14.6µM | Papain counter inactive | nsP2pro conf qHTS 10µM | HCV NS3 4A cs inactive
COc1ccc([C@H]2OC[C@H]3O[C@@H](O[C@H]4[C@@H]2NC[C@@H]4O)[C@H](O)[C@H]3O)cc1	none
CCCCCn1cc(C(=O)c2cccc3ccccc23)c2ccccc21	none
COCC1CN(Cc2ccc(OC)cc2)CC12CCNCC2 (stereo unspecified)	none
C=C1CC[C@H](O)C/C1=C\C=C1/CCC[C@]2(C)[C@@H]([C@H](C)CC[C@H](O)C(C)(C)O)CC[C@@H]12	none
Oc1cc(O)c2c(c1)O[C@H](c1ccc(O)c(O)c1)[C@H](O)C2	none
O=C(Nc1cccc(-c2ccc(N3CCOCC3)nn2)c1)Nc1ccc(F)cc1F	none
O=C(O)c1ccc2c(c1)C(=O)N([C@H](Cc1ccc([N+](=O)[O-])cc1)C(=O)O)C2=O	none
Cc1ccc(-c2c(C(=O)CCl)n(CCCO)c3ncnc(N)c23)cc1	none
O=C(NCc1ccnc2[nH]ccc12)c1cncc(Br)c1	none
O=C(NCc1ccco1)NC1CCc2nnc(C3CC3)n2CC1 (stereo unspecified)	none
O=C(N[C@H](c1ccccn1)C1CC(O)C1)c1ccc(Cn2cccn2)o1 (stereo partly specified)	none
CC1CCN(c2ncncc2-c2nc(-c3ccccc3)no2)CC1	none
CC(C)=CCC1=C(O)c2ccccc2C(=O)C1=O	nsP2pro primary inconclusive | nsP2 cell sec inconclusive | CHIKV NSP2 FL inconclusive | Furin counter inactive | nsP2 NS23 pep inconclusive | Papain counter inactive | nsP2pro conf qHTS inactive | HCV NS3 4A cs inactive
COc1ccc2ccccc2c1CN(C)CC(=O)Nc1ccc(N2CCOCC2)cc1	none
Cc1ccccc1-c1nccc2c(=O)cc(C3=CCOCC3)oc12	none
O=C(NCc1ccc(F)cc1)[C@H]1CN2CCC1C[C@@H]2Cn1cc(CSc2ccccc2)nn1 (stereo partly specified)	none
Cc1cc(C)nc(NC(=S)N2CCN(c3ncnc4ccccc34)CC2)c1	none
CC1(CCC(=O)N2CCCC2C(=O)Nc2ccccc2Oc2cccnc2)CC1 (stereo unspecified)	none
CC(=O)NCC(=O)N1CCC(c2cc(-c3ccc(F)cc3)n[nH]2)CC1	none
Cc1cc(C(=O)N2CCC(Cc3nc(-c4ccccc4)n[nH]3)C2)n(C)n1 (stereo unspecified)	none
Cc1cc(CS(=O)(=O)c2ccccc2)cc(OCc2ccc(CN3CCC[C@@H]3CO)cc2)c1	none
